Data from PubChem BioAssay (NCI).
Several values for one entry are separate records, joined by “and”; a condition that tells them apart may be missing. Equal values may be shown once. The panel holds about 83,000 compounds, 20% with a hit somewhere; the sample as a whole holds those more often.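 In brief: 96-well plates, 48 h treatment, single concentration, percent growth endpoint.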 Activity calls are given as the source filed them. How the source made its calls: active means growth percent below 10; inactive means the rest.

Test system: HL-60(TB) leukemia
Assay: NCI-60 one-dose screen, 48 h (100 = growth as untreated, 0 = no growth, -100 = all killed)
Settings: 10 µM unless noted

Row | SMILES | growth
1 | COC1C(=O)CCC2(CO2)C1(O)C1(C)OC1CCC(C)C (stereo not given) | 68% (inactive)
2 | COC(=O)[C@]1(C)CCC[C@]2(C)[C@H]3C[C@H]4C(C(C)C)=C[C@]3(CC[C@H]21)[C@H]1[C@@H]4[C@@H](OCCC#N)CC[C@@H]1OCCC#N | 2.28% (active)
3 | CC(=O)OCC(=O)[C@@]1(O)[C@H](C)C[C@H]2[C@@H]3C=C(C)C4=Cc5c(cnn5-c5ccc(F)cc5)C[C@]4(C)[C@H]3[C@@H](O)C[C@@]21C | 16.3% (inactive)
4 | CCC(=O)Oc1ccc(OCc2ccccc2)cc1 | 35.9% (inactive) and 84.2% (inactive)
5 | O=C1c2ccccc2C(=O)N1/N=C/c1ccc2c(c1)OCO2 | 88.1% (inactive)
6 | COc1cc(C2CC(c3cccc(Nc4ccncc4)c3)=NN2c2ccc(Cl)cc2)cc(OC)c1OC (stereo not given) | -45.2% (active)
7 | C#CCn1c(-c2cccc(OCCCCl)c2)nc2c1c(=O)n(C)c(=O)n2C | -15.7% (active)
8 | COc1ccc(NC(=O)c2cc(OC)c(OC)c(OC)c2)cc1O | 32.5% (inactive)
9 | Cn1cnc([N+](=O)[O-])c1S(=O)(=O)Oc1cccc2ccccc12 | 4.37% (active)
10 | COC(=O)[C@H](Cc1ccccc1)NC(=O)[C@@H](OC)[C@@H]1Cc2cc3cc(OC4CC(OC5CC(O)C(O)C(C)O5)C(O)C(C)O4)c(C)c(O)c3c(O)c2C(=O)[C@H]1OC1CC(OC2CC(OC3CC(C)(O)C(O)C(C)O3)C(O)C(C)O2)C(O)C(C)O1 (stereo not given in full) | -9.07% (active)
11 | COC(=O)[C@H]1CCCN1C(=O)C1CCCN1C(=O)[C@@H](Cc1ccccc1)NC(=S)Nc1cc(C(F)(F)F)cc(C(F)(F)F)c1 (stereo not given in full) | 112% (inactive) and 58.9% (inactive)
12 | Cc1cc(Cl)ccc1Nc1nc(C(F)(F)F)ccc1C(=O)NCC(=O)N/N=C/c1c(Cl)cccc1Cl | 48.7% (inactive)
13 | N#CC1=C(N)n2nc(-c3ccncc3)nc2NC1c1cccc2ccccc12 (stereo not given) | 89.8% (inactive)
14 | CN1CCN(C(=O)c2ccc(NC(=O)Nc3ccc(-c4nc(N5CCOCC5)c5cccn5n4)cc3)cc2)CC1 | 7.69% (active)
15 | O=C(O)CCC(=O)Nc1nnc(-c2ccccc2)s1 | 92.2% (inactive)
16 | COc1ccc(C(=O)COc2ccc(/C=C3\Oc4ccccc4C3=O)cc2)cc1 | 76% (inactive)
17 | c1ccc(N2N=C(c3cccc(Nc4ccncc4)c3)CC2c2ccc3c(c2)OCO3)cc1 (stereo not given) | -21.1% (active)
18 | CNc1ccc2nc3ccc(=[N+](C)C)cc-3sc2c1 | -22.9% (active) and 5.72% (active)
19 | COc1cc(NC(C)CCCN2C(=O)c3ccccc3C2=O)c2ncccc2c1OC (stereo not given) | -96.9% (active)
20 | Cc1ccc(N2CCN(C(C)C(N)=O)CC2)cc1 (stereo not given) | 158% (inactive)
21 | C=C1CCC[C@]2(C)CCC[C@H](C)[C@@H](OC(C)=O)[C@@H]3OC(=O)C(=C)[C@@H]3C[C@H]1O2 | 41.8% (inactive)
22 | CC1=CCC2CC1C2(C)C (stereo not given) | 105% (inactive) and 92.9% (inactive)
23 | COC(=O)CCCCCCN=Cc1c(O)c(O)c(C(C)C)c2cc(C)c(-c3c(C)cc4c(C(C)C)c(O)c(O)c(C=NCCCCCCC(=O)OC)c4c3O)c(O)c12 | 16.6% (inactive)
24 | C=C1CC[C@@H]2[C@](C)(COC(C)=O)[C@H](OC(C)=O)CC[C@@]2(C)[C@@H]1CC(Nc1ccc(S(=O)(=O)Nc2cc(C)on2)cc1)C1=CCOC1=O (stereo not given in full) | -2.05% (active)
25 | c1cc(CNCCNCc2ccncc2)ccn1 | 75.8% (inactive)
26 | O=C1CC(=O)N(C(=O)c2nn(-c3ccc(Cl)cc3)cc2O)N1 | 4.53% (active)
27 | C#CC(=O)Nc1cccc2c1cc(C)n2-c1nc2c(c(NCc3ccccc3)n1)CCCC2 | -40.1% (active)

Row | SMILES | growth
28 | COc1cc(C2NC(c3ccc(Cl)cc3)C(C)C(=NC(=O)c3cnccn3)C2C)cc(OC)c1OC (stereo not given) | 98.4% (inactive)
29 | CC(=O)OCC(COC(C)=O)(COC(C)=O)COC(C)=O | 104% (inactive)
30 | COc1ccc(-c2nc3ccccn3c2/C=C/C(=O)c2cc(OC)c(OC)c(OC)c2)cc1 | 49.9% (inactive)
31 | NCCN1CCN(c2nccc(-c3ccc4ccccc4c3)n2)CC1 | 34.3% (inactive)
32 | C(#CCN1CCOCC1)CCCN1CCOCC1 | 93% (inactive) and 127% (inactive)
33 | N#Cc1c(-c2ccccc2)cc(-c2ccccc2)n(CCCC(=O)Nc2ccccc2N)c1=O | 21.5% (inactive)
34 | CCCCCCCCCCCCCCCCC(Br)C(=O)O (stereo not given) | 111% (inactive)
35 | c1ccc(C2=NN[C@H](c3cn(-c4ccccc4)nc3-c3ccccc3)C2)cc1 | 112% (inactive)
36 | NC(=O)c1c(NC(=S)Nc2ccc(OC(F)(F)F)cc2)sc2c1CCC1(C2)OCCO1 | 94.2% (inactive)
37 | COc1ccc(OC)c(/C=C2\Oc3cc(OCCN4CCC(Cc5ccccc5)CC4)ccc3C2=O)c1 | 98.2% (inactive)
38 | COc1ccc(C(=O)c2cc(OC)c(OC)c(OC)c2)cc1/C=C/C(=O)c1ccc(OC)c(OC)c1 | 19.1% (inactive)
39 | CCCCCCNC(=O)Oc1ccc(/C(=C(\C)c2ccc(Cl)cc2)c2ccc(OCCN3CCCCC3)cc2)cc1 | -18.5% (active)
40 | C#Cc1ccc(NC(=O)c2ccc(/C=C/C(=O)c3nccn3C)cc2)cc1 | -27.2% (active)
41 | CCCc1c(C)nc2scc(-c3ccc(Cl)cc3)n2c1=O | 98% (inactive)
42 | O=C(O)CC(Cl)C(Cl)CC(=O)O (stereo not given) | 99.5% (inactive)
43 | CCCCCCc1cc2cc(-c3csc(/C=C/c4ccccc4)n3)c(=O)oc2cc1O | -46.8% (active)
44 | COc1ccc(-c2nn(-c3ccc(Cl)cc3)cc2-c2nc3ccccc3[nH]2)cc1 | 114% (inactive)
45 | Cc1c(C(=O)O[C@H]2[C@@H]3[C@H](C)CC[C@H]3[C@]3(C)O[C@@]2(C2CCCCC2)C[C@H]3OC(=O)CO)ccc2ccccc12 | -31.5% (active)
46 | Cc1ccc(Nc2c(C(N)=O)cnc3ccc(-c4csc(N)n4)cc23)cc1 | 109% (inactive)
47 | COCCn1cc(-c2nc(-c3cc4cccnc4n3CCOC)cs2)c2cc(OC)ccc21 | 95.6% (inactive)
48 | COc1cccc(CNc2ccc3ncnc(Nc4ccc(F)c(Cl)c4)c3c2)c1 | 93.6% (inactive)
49 | O=Cc1ccc([N+](=O)[O-])s1 | 81.9% (inactive)
50 | CC(=O)n1nc(C(=O)OC(C)C)c2cc(C)c(C)cc21 | 83.7% (inactive)
51 | COc1cc(/C=C2/C=C(c3ccccc3)N(CCc3ccc(S(N)(=O)=O)cc3)C2=O)cc(OC)c1OC | 86.7% (inactive)
52 | NC(Cc1ccccc1)C(=O)NC(Cc1ccccc1)C(=O)O (stereo not given) | 105% (inactive) and 102% (inactive)
53 | CCN(CC)CCCNc1ccc(Nc2ccc(OC)cc2)cc1 | -48.7% (active)
54 | CCCCCCCCCCCCCCCCCCOc1ccccc1CC(=O)OCC[N+]1(C)CCCC1 | 22.9% (inactive)

Row | SMILES | growth
55 | O=C(O)CNC(=O)C1(N2C(=O)c3ccccc3C2=O)CCCC1 | 90.6% (inactive)
56 | CCN1CC(=O)N(/N=C2\C(=O)Nc3ccccc32)C1=S | 82.7% (inactive)
57 | Cc1ccc(C(=O)/C(=C/c2ccc([N+](=O)[O-])cc2)S(=O)Cc2ccccc2)cc1 (stereo not given) | 36.8% (inactive)
58 | O=C1Nc2ccc(I)cc2C1=O | 111% (inactive)
59 | NS(=O)(=O)c1ccc(C2C3=C(CCCC3=O)OC3=C2C(=O)c2ccccc2C3=O)cc1 (stereo not given) | -40.5% (active)
60 | CCOC(=O)c1sc(NS(=O)(=O)c2ccccc2)nc1C | 153% (inactive)
61 | NC(=S)N/N=C/Cc1ccccc1 | 47.2% (inactive)
62 | Nc1ccc(N2CCOCC2)cc1 | 81.8% (inactive)
63 | O=C(/C=C/c1ccccc1)Oc1ccc(/C=C/c2cc(OC(=O)/C=C/c3ccccc3)cc(OC(=O)/C=C/c3ccccc3)c2)cc1 | 93% (inactive)
64 | COc1ccc(NC(=O)C(=O)c2c[nH]c3ccc(F)cc23)cc1 | 79% (inactive)
65 | O=C1CSC(c2ccccc2Cl)N1c1nnc(Cn2cnnc2)o1 (stereo not given) | -17.3% (active)
66 | O=[N+]([O-])c1ccc2[nH]cc(-c3c4ccsc4cc4[nH]c5ccc([N+](=O)[O-])cc5c34)c2c1 | 8.08% (active)
67 | CC[C@]12C=CCN3CC[C@@]4(c5cc(NC(=O)CCC(=O)OCc6cn(Cc7ccc(F)cc7)nn6)c(OC)cc5N(C)[C@H]4[C@@](O)(C(=O)OC)[C@@H]1OC(C)=O)[C@@H]32 | 96.8% (inactive)
68 | N#CCCN1C(=O)CCC1C(=O)O (stereo not given) | 85.9% (inactive)
69 | CCOC(=O)c1cc(C(=O)c2ccc(OC)c(OC)c2)n2ccncc12 | 92% (inactive)
70 | COc1ccc(-c2nsc3c2NC(=O)CC3c2cccc(Cl)c2)cc1 (stereo not given) | -19.2% (active)
71 | N=C(N)c1ccc(-c2ccc(-c3ccco3)o2)cc1 | 16.6% (inactive)
72 | CCCCC1(CC)COC(CCC)OC1 (stereo not given) | 115% (inactive)
73 | Cc1cc(N2CCOCC2)nc(N2CCOCC2)n1 | 97.9% (inactive)
74 | COC(=O)[C@H](Cc1cnc[nH]1)NC(=O)[C@@H](NC(=O)Nc1cc(C(F)(F)F)cc(C(F)(F)F)c1)C(C)C | -62.5% [100 µM] (active)
75 | C=C(C)[C@@H]1CC[C@]2(C(=O)NCC#CCN3CCN(C)CC3)CC[C@]3(C)[C@H](CC[C@@H]4[C@@](C)(CCC#N)[C@H](C(=C)C)CC[C@]43C)[C@@H]12 | 10.9% (inactive)
76 | Cc1cc(C(=O)CSc2nc3ccccc3c(=O)[nH]2)c(C)n1C | 102% (inactive)
77 | CCn1c(Cc2ccccc2Nc2c(Cl)cccc2Cl)nnc1SCC(=O)Nc1ccccc1C(F)(F)F | 86.9% (inactive)
78 | CC(C)(C)CC(C)(C)c1ccc(OCCO)cc1 | 91.5% (inactive)
79 | CC1CCC2(C(=O)O)CCC3(C)C(=CCC4C5(C)CCC(O)C(C)(C)C5CCC43C)C2C1C (stereo not given) | 5.83% (active) and 40.2% (inactive)
80 | COc1cc(-c2nn(-c3cccc(NC(=O)NCCNC(=O)c4ccccc4)c3)cc2-c2ccncc2)ccc1Cl | -8.76% (active)
